Only some compounds are listed: those with a hit (about 21% of all), similar ones and a draw of the others.
Shiga toxin inh = inhibitors of Shiga toxin in Vero cells | inhibition, % at 38.7 µM | Vero cells, Shiga toxin protein synthesis inhibition reporter | 290,000 tested, 9.2% active; in the data active means inhibition mostly above about 28%, no sharp cut-off; inactive means mostly below about 43%; further: 0% is about no effect
Pf growth 48h = inhibits P. falciparum growth in the first generation, 48 h. 310,000 tested, 5.9% active. Potency, µM (titrated, usually from 28.7 µM), inactives show at the top dose activity change, negative = inhibition, most hits filed as inhibitors. AID 504832. P. falciparum luciferase growth in erythrocytes, 48 h; further: potency means the concentration at half of the fitted maximal effect; on the % scale 0 is the no-effect control and ±100 the full control effect
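Firefly luciferase activity from engineered P. falciparum reports growth; inhibitors lower the luminescent signal. Cultures contained 2% hematocrit erythrocytes at 0.1% final parasitemia.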
Pf growth 96h = P. falciparum growth inhibition at 96 hours | P. falciparum luciferase reporter growth, 96 h | Potency, µM (top dose mostly 28.7 µM), for inactives: at the top dose activity change, negative = inhibition, usual class: inhibitors | 320,000 tested, 6.9% active; further: potency means the concentration at half of the fitted maximal effect; on the % scale 0 is the no-effect control and ±100 the full control effect
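Infected RBCs, 2% Hct / 0.05% parasitemia final; luciferase-reporter P. falciparum; cpd 96 h, 37 C, 5% CO2; luciferase detection reagent; luminescence.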
CHX counter = affects cycloheximide protein synthesis inhibition readout, counter-screen | cell reporter, cycloheximide protein synthesis inhibition counterscreen | 300,000 tested, 12% active | max response, %; in the data active means max response mostly above about 13%, no sharp cut-off; inactive means mostly below about 14%; further: read at 38.3 µM for the half of the compounds with a filed dose; 0% is about no effect
* = called active by the depositor; i = inactive; u = inconclusive; x = no result given. Unless noted, the call rests on the fitted dose curve; in most records, active means well fitted inhibition curve with a large enough effect; inconclusive means small, poorly fitted or top-dose-only effect, or another doubt; inactive means no such curve, though single readings can be large or run the other way.

SMILES	Shiga toxin inh	Pf growth 48h	Pf growth 96h	CHX counter
CCOc1ccc(-c2nc(-c3ccc(OC)cc3)no2)cc1OCC	-10.9	7.6%	u	-3.5
Cc1ccc2ncnc(NCCCCCC(=O)O)c2c1	19.6	1.4%	4.8%	-2.9
Cc1sc2nc(CN3CCCC3)nc(NCc3ccncc3)c2c1C	-7.5	u	u	-3.0
Cc1cc(OC(C)C(=O)N2CCN(c3ccccc3)CC2)c2c(C)c(C)c(=O)oc2c1 (stereo not drawn)	17.4	9.28µM*	13.1µM*	-3.4
CC(C)[C@H](N)c1cn([C@@H](CC(N)=O)C(=O)N2CCNCC2)nn1	x	-19.9%	u	x
Cc1oc(-c2ccoc2)nc1CN(CC1CCC(=O)N1)C(C)C (stereo not drawn)	6.2	-2.4%	-7.5%	-2.3
CCN(Cc1ccccc1)C(=O)CSc1nc(C)cc(=O)[nH]1	-4.5	-3.0%	29.9%	5.5
Cc1ccc(C)c(NS(=O)(=O)c2ccc3[nH]c(=O)oc3c2)c1	8.6	5.2%	9.6%	1.6
COC(=O)CCCC(=O)N1CCCC(C(=O)c2ccc(OC)cc2C)C1 (stereo not drawn)	9.1	4.1%	14.7µM*	4.7
O=C(c1ccc2nc(N3CCCCC3)sc2c1)N1CCN(c2ccccn2)CC1	10.5	0.5%	-84.7%	22.6*
COc1ccc(C)cc1N(C(=O)c1snc(C(N)=O)c1N)C(C(=O)NC1CCCC1)c1ccc(F)cc1 (stereo not drawn)	10.9	9.28µM*	21.3%	-3.2
CC1CCC(NC(=O)CCNC(=O)c2ccc(Br)cc2)CC1 (stereo not drawn)	x	86.6%	98.3%	x
CCc1ccc(NC(=O)N(CCOC)C2CCN(C(C)=O)CC2)cc1	-1.5	-6.3%	x	9.6
O=C(COC(=O)C12CC3CC(CC(O)(C3)C1)C2)Nc1ccc(Br)cc1F	x	i	370.7%	x
O=C(NNC(=O)C1CC(c2cccs2)=NO1)Nc1ccc(Cl)cc1 (stereo not drawn)	2.7	-10.7%	-1.6%	-2.7
COCCN1Cc2c(sc(C)c2C)N(C(=O)c2ccccc2)C1	71.7*	u	2.3%	26.4*
O=C(c1ccc(F)cc1)C1CCN(CCn2c(=O)[nH]c3ccccc3c2=O)CC1	-3.6	x	x	-3.7
CCCOc1ccc(-c2c(C(=O)N/N=C/c3cccs3)nnn2-c2nonc2N)cc1	-1.4	u	3.9%	-2.2
O=C(CN(Cc1ccccc1Cl)C(=O)c1ccc(CN2CCOCC2)o1)NCc1ccccc1	41.8	-14.4%	6.57µM*	-1.1
N=c1c(S(=O)(=O)c2ccccc2)cc2c(=O)n3ccccc3nc2n1Cc1ccco1	-1.3	x	x	-3.5
Cc1ccc(-c2nnc(SCC#CCOC(=O)c3cccs3)o2)cc1	39.0	44.3%	x	8.6*
Cc1ccc(N2C(=O)c3ccccc3C2C(=O)c2ccc(C)c(C)c2O)cc1 (stereo not drawn)	30.8	u	5.22µM*	18.2*
CCn1nc(C(=O)Nc2ccc(S(=O)(=O)Nc3ncccn3)cc2)c2ccccc2c1=O	-4.3	-2.8%	2.9%	7.7
COc1ccc(C(=O)c2sc(NC(C)C)nc2N)cc1OC	-16.1	-26.4%	u	0.4
COc1ccccc1CCNC(=O)c1nc(-c2cccs2)no1	66.6*	32.0%	12.9%	29.2*
SMILES	Shiga toxin inh	Pf growth 48h	Pf growth 96h	CHX counter
COc1ccc(/C=N/c2oc(-c3ccccc3)cc2C#N)cc1	28.3	8.1%	-4.7%	16.2*
CCc1cc(Cn2nc(-c3ccccc3)cc2C(=O)NCc2ccccc2OC)on1	x	10.4µM*	u	x
COc1ccc(NC(=O)c2ccccc2NC(=O)C2CC=CCC2C(=O)O)cc1 (stereo not drawn)	87.6*	14.7%	12.4%	41.0*
CS(=O)(=O)c1ccc(Cl)c(NC(=O)CCN2C(=O)C3CC=CCC3C2=O)c1 (stereo not drawn)	x	-18.1%	9.9%	x
Cc1nnc(NC(=O)c2cccc(Br)c2)s1	-9.4	x	16.6%	1.1
CCOc1ccccc1OCC(=O)NCCc1ccc(S(N)(=O)=O)cc1	-12.2	0.7%	82.5%	-1.0
COc1ccc(Nc2oc(-c3ccc(OC)cc3)nc2C#N)cc1	105.3*	-4.6%	u	50.2*
CN(C)/C=C/C1=CC(=O)CC(C)(C)C1	60.5	u	54.4%	-1.9
COc1cc(CCC(=O)N2CCN(c3ccccc3)CC2)cc(OC)c1OC	5.2	-9.4%	-4.2%	-4.9
COc1ccc(C(=O)n2nc(C)c(Br)c2C)cc1	32.2	u	0.465µM*	9.4
CCN(CC(=O)Nc1ccccc1OC)C(=O)CN1C(=O)NC(C)(c2ccccc2)C1=O (stereo not drawn)	x	-26.5%	-19.9%	x
CSc1ccc(S(=O)(=O)N2CCC(C(=O)NCCN3CCOCC3)CC2)cc1	14.2	-7.1%	49.3%	-1.6
COCCCNC(=O)c1cn(CC(C)C)c(=O)c2c1c1ccccc1n2C	-13.2	x	x	-4.1
Cc1cc([N+](=O)[O-])nn1Cc1ccc(C(=O)N/N=C/c2ccc(N(C)C)cc2)cc1	2.8	-23.0%	21.6%	8.6
COc1cc2c(cc1OC)CN(Cc1ccccc1)CC2	-1.1	1.5%	u	-3.4
CC#C[C@]1(O)CC[C@H]2[C@@H]3CCC4=CC(=O)CCC4=C3[C@@H](c3ccc(N(C)C)cc3)C[C@@]21C	-17.2	13.5µM*	6.75µM*	-4.7
O=C(c1ccco1)N1CCN(S(=O)(=O)c2cc(Cl)ccc2Cl)CC1	-6.1	-24.4%	u	-2.9
CCN1CCN(Cc2coc3ccc(C)cc3c2=O)CC1	38.3*	30.0%	x	27.2*
CC(C)(CO)C(O)C(=O)NCCCC(=O)O (stereo not drawn)	x	-92.3%	-17.3%	x
CSc1ccccc1C(=O)Nc1ccc2c(c1)OCO2	25.8*	23.6%	u	22.8*
Cc1ccc(C(=O)NCCc2c[nH]c3ccccc23)c(C)c1	87.2*	108.3%	234.7%	79.5*
CC(=O)Cc1cc(O)c2ccccc2c1OC(=O)c1ccccc1	19.8	13.1µM*	9.8%	-1.6
Cc1cccc2c1NC(=O)C21N2CCCC2C(C(=O)c2ccc3ccccc3c2)C12C(=O)Nc1ccccc12 (stereo not drawn)	20.1	u	u	16.4*
Cc1cccc(C(=O)Nc2cccc(NC(=O)c3ccccc3)c2)c1	12.2	50.6%	u	9.0
OCCC1CN(Cc2cc3c(cc2Cl)OCO3)CCN1C1CCCC1 (stereo not drawn)	2.8	28.9%	u	-0.8
O=C(CSc1nnc(-c2ccccc2)n1Cc1ccco1)Nc1ccc2c(c1)OCCO2	48.4*	u	u	12.9
Cc1ccc(C(=O)COc2ccccc2N2C(=O)c3ccccc3C2=O)cc1	-6.0	38.0%	3.29µM*	8.7
Cc1cc(C)n2nc(Nc3ccccc3)cc2n1	88.2*	72.0%	u	27.8*

Assay outcomes from PubChem.
